According to PubChem BioAssay AID1066 (SRMLSC, 2008):
Hit rate of the full screen: of about 190,000 compounds, about 790 (0.42%) were called active. For the sample, actives were picked, then their nearest neighbours and some compounds at random. Unmarked numbers belong to inactive results.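 How the source made its calls: active means inhibition above a set limit, the median over all tested compounds plus 3 SD (cut at about 9.5% in these data); inconclusive means no clear call, values can overlap the other calls; inactive means the rest.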

Test system: HMG-CoA reductase (Enterococcus faecalis, mvaE)
Assay: inhibitors of E. faecalis class II HMGR, primary screen, biochemical, Enterococcus faecalis (AID 1066);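 further: enzyme runs in reverse so mevalonate oxidation gives rising NADPH absorbance; 0% = complete reaction with DMSO and 100% = background rate lacking mevalonate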
Conditions: purified E. faecalis HMGR, NADPH absorbance 340 nm kinetic; at 10 µM; hits give high values

| SMILES | inhibition |
| --- | --- |
| O=C(O)CCn1cc(C=C2C(=O)NC(=S)NC2=O)c(-c2cccc(Br)c2)n1 | 1.54% |
| COc1ccc(CCn2c(O)c(C=NCCCn3ccnc3)c(=O)[nH]c2=O)cc1OC | 13.7% (active) |
| CN(C)c1nc(N(C)C)nc(N(C#N)CCCl)n1 | -6.92% |
| CN(C)CCCN=Cc1c(O)n(Cc2ccco2)c(=O)[nH]c1=O | 6.16% |
| COc1ccc(CCn2c(O)c(C=NC3CC3)c(=O)[nH]c2=O)cc1OC | -3.24% |
